In PubChem BioAssay AID1159580 (chemical genetic matrix, 2015):
Where “and” joins values, the source holds several entries; their conditions need not be identical. Equal values may be shown once. About 2,000 (36%) of roughly 5,500 compounds were called active. Roughly 18% stayed inconclusive and do not appear here. Rule as the data show it: active = normalized growth mostly below about 0.91 (no sharp cut-off); inconclusive = no clear call, values can overlap the other calls; inactive = mostly above about 0.92. Some of the results follow.

Assay: chemical genetic growth profiling, strain panel (AID 1159580);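 also: tested at 20 µM; growth read once vehicle control cultures reached saturation at 30 °C; 1 = growth at the plate median or of vehicle wells; lower values mean less growth of the strain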
Conditions: growth OD

Measured: normalized growth

O=C(O)C(O)C(O)C(O)C(O)C(=O)O (stereo unspecified)
inactive: S. cerevisiae deletion strains, locus YBR021W, strain FUR4, active compounds read low 0.99 | S. cerevisiae deletion strains, locus YBR229C, strain ROT2, active compounds read low 0.998 | S. cerevisiae deletion strains, locus YCL029C, strain bik1, active compounds read low 0.982 | S. cerevisiae deletion strains, locus YDL035C, strain GPR1, active compounds read low 1.04 | S. cerevisiae deletion strains, locus YDL074C, strain BRE1, active compounds read low 1.04 | S. cerevisiae deletion strains, locus YDL101C, strain DUN1, active compounds read low 0.988 | S. cerevisiae deletion strains, locus YDL185W, strain tfp1, active compounds read low 1 | S. cerevisiae deletion strains, locus YDL192W, strain arf1, active compounds read low 0.993 | S. cerevisiae deletion strains, locus YDR101C, strain arx1, active compounds read low 0.983 | S. cerevisiae deletion strains, locus YDR150W, strain NUM1, active compounds read low 1.02 | S. cerevisiae deletion strains, locus YDR162C, strain NBP2, active compounds read low 1.01 | S. cerevisiae deletion strains, locus YDR318W, strain mcm21, active compounds read low 1 | S. cerevisiae deletion strains, locus YDR388W, active compounds read low 0.993 | S. cerevisiae deletion strains, locus YDR502C, strain sam2, active compounds read low 0.991 | S. cerevisiae deletion strains, locus YEL061C, strain CIN8, active compounds read low 1.06 | S. cerevisiae deletion strains, locus YER110C, active compounds read low 0.982 | S. cerevisiae deletion strains, locus YER155C, strain BEM2, active compounds read low 0.994 | S. cerevisiae deletion strains, locus YER167W, strain BCK2, active compounds read low 1 | S. cerevisiae deletion strains, locus YGL078C, strain dbp3, active compounds read low 0.994 | S. cerevisiae deletion strains, locus YGL086W, strain mad1, active compounds read low 0.966 | S. cerevisiae deletion strains, locus YGL248W, strain PDE1, active compounds read low 0.997 | S. cerevisiae deletion strains, locus YGR078C, strain PAC10, active compounds read low 0.997 | S. cerevisiae deletion strains, locus YGR135W, strain pre9, active compounds read low 0.991 | S. cerevisiae deletion strains, locus YGR229C, strain SMI1, active compounds read low 1.03 | S. cerevisiae deletion strains, locus YGR252W, strain gcn5, active compounds read low 1.04 | S. cerevisiae deletion strains, locus YHR030C, strain SLT2, active compounds read low 1 and 0.993 | S. cerevisiae deletion strains, locus YHR079C, strain IRE1 (second series), active compounds read low 0.99 | S. cerevisiae deletion strains, locus YHR079C, strain IRE1, active compounds read low 1 | S. cerevisiae deletion strains, locus YHR094C, strain hxt1, active compounds read low 0.989 | S. cerevisiae deletion strains, locus YHR129C, strain ARP1, active compounds read low 1.01 | S. cerevisiae deletion strains, locus YHR200W, strain rpn10, active compounds read low 0.983 | S. cerevisiae deletion strains, locus YIL066C, strain RNR3, active compounds read low 0.985 | S. cerevisiae deletion strains, locus YIL073C, strain SPO22, active compounds read low 1.01 | S. cerevisiae deletion strains, locus YIL125W, strain kgd1, active compounds read low 0.984 | S. cerevisiae deletion strains, locus YIR030C, strain dcg1, active compounds read low 0.986 | S. cerevisiae deletion strains, locus YJL095W, strain BCK1, active compounds read low 1.02 and 0.995 | S. cerevisiae deletion strains, locus YJL134W, strain LCB3, active compounds read low 1 | S. cerevisiae deletion strains, locus YJL168C, strain set2, active compounds read low 0.988 | S. cerevisiae deletion strains, locus YJL187C, strain SWE1 (second series), active compounds read low 0.996 | S. cerevisiae deletion strains, locus YJR043C, strain POL32, active compounds read low 1.01 | S. cerevisiae deletion strains, locus YJR066W, strain TOR1, active compounds read low 0.942 | S. cerevisiae deletion strains, locus YKL009W, strain mrt4, active compounds read low 0.966 | S. cerevisiae deletion strains, locus YKL068W, active compounds read low 0.998 | S. cerevisiae deletion strains, locus YKL085W, strain MDH1 (second series), active compounds read low 0.983 | S. cerevisiae deletion strains, locus YKL085W, strain MDH1, active compounds read low 0.983 | S. cerevisiae deletion strains, locus YKL190W, strain CNB1, active compounds read low 1.03 | S. cerevisiae deletion strains, locus YKR001C, strain vps1, active compounds read low 0.985 | S. cerevisiae deletion strains, locus YLR039C, strain RIC1, active compounds read low 1.07 | S. cerevisiae deletion strains, locus YLR058C, strain SHM2, active compounds read low 1 | S. cerevisiae deletion strains, locus YLR102C, strain apc9, active compounds read low 0.99 | S. cerevisiae deletion strains, locus YLR113W, strain HOG1, active compounds read low 0.995 | S. cerevisiae deletion strains, locus YLR262C, strain YPT6, active compounds read low 1.14 | S. cerevisiae deletion strains, locus YLR268W, strain sec22, active compounds read low 0.972 | S. cerevisiae deletion strains, locus YLR330W, strain CHS5, active compounds read low 0.992 | S. cerevisiae deletion strains, locus YLR342W, strain FKS1 (second series), active compounds read low 1 | S. cerevisiae deletion strains, locus YLR371W, strain rom2, active compounds read low 0.977 | S. cerevisiae deletion strains, locus YLR418C, strain cdc73, active compounds read low 0.993 | S. cerevisiae deletion strains, locus YML016C, strain PPZ1, active compounds read low 0.982 | S. cerevisiae deletion strains, locus YML032C, strain rad52, active compounds read low 1.02 | S. cerevisiae deletion strains, locus YML124C, strain tub3, active compounds read low 0.985 | S. cerevisiae deletion strains, locus YMR078C, strain ctf18, active compounds read low 0.983 | S. cerevisiae deletion strains, locus YMR223W, strain ubp8, active compounds read low 1.01 | S. cerevisiae deletion strains, locus YMR263W, strain SAP30, active compounds read low 1 | S. cerevisiae deletion strains, locus YMR307W, strain GAS1, active compounds read low 1.1 | S. cerevisiae deletion strains, locus YNL067W, strain RPL9B, active compounds read low 1 | S. cerevisiae deletion strains, locus YNL183C, strain NPR1, active compounds read low 0.909 | S. cerevisiae deletion strains, locus YNL233W, strain BNI4, active compounds read low 1 | S. cerevisiae deletion strains, locus YNL250W, strain rad50, active compounds read low 0.972 | S. cerevisiae deletion strains, locus YNL271C, strain bni1, active compounds read low 0.984 | S. cerevisiae deletion strains, locus YNL298W, strain CLA4, active compounds read low 0.992 | S. cerevisiae deletion strains, locus YNL307C, strain MCK1, active compounds read low 0.979 | S. cerevisiae deletion strains, locus YNL322C, strain KRE1, active compounds read low 1 | S. cerevisiae deletion strains, locus YNR052C, strain pop2, active compounds read low 1 | S. cerevisiae deletion strains, locus YOL006C, strain TOP1, active compounds read low 0.989 | S. cerevisiae deletion strains, locus YOL012C, strain htz1 0.785 | S. cerevisiae deletion strains, locus YOL147C, strain pex11, active compounds read low 0.991 | S. cerevisiae deletion strains, locus YOR061W, strain CKA2, active compounds read low 0.997 | S. cerevisiae deletion strains, locus YOR069W, strain VPS5, active compounds read low 1 | S. cerevisiae deletion strains, locus YOR136W, strain idh2, active compounds read low 0.983 | S. cerevisiae deletion strains, locus YOR144C, strain elg1, active compounds read low 0.982 | S. cerevisiae deletion strains, locus YOR184W, strain ser1, active compounds read low 0.993 | S. cerevisiae deletion strains, locus YOR231W, strain MKK1, active compounds read low 1.01 | S. cerevisiae deletion strains, locus YOR316C, strain cot1, active compounds read low 0.983 | S. cerevisiae deletion strains, locus YPL241C, strain CIN2, active compounds read low 1.05 | S. cerevisiae deletion strains, locus YPL256C, strain CLN2, active compounds read low 0.978 | S. cerevisiae deletion strains, locus YPR119W, strain clb2, active compounds read low 0.986 | S. cerevisiae deletion strains, locus YPR141C, strain kar3, active compounds read low 0.986 | S. cerevisiae deletion strains, locus YPR163C, strain tif3, active compounds read low 0.982 | S. cerevisiae deletion strains, locus YPR167C, strain met16, active compounds read low 0.988 | S. cerevisiae deletion strains, strain wtn01, active compounds read low 0.971 | S. cerevisiae strains, strain wild type, active compounds read low 1.03
